# Only some compounds are listed: those with a hit (about 2.4% of all), similar ones and a draw of the others.
# D2 ag-1 = activates the human D2 dopamine receptor | HEK293 T-REx D2 cells, calcium flux agonist mode | AID 485358 | actives 0.53% (n = 340,000) | activation, % at 2 µM;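 active = activation over 3 SD above normal in the single-dose calcium agonist read, cut at about 30% in these data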; note: 0% is about no effect
# Target sequence (P14416 whole entry, looked up): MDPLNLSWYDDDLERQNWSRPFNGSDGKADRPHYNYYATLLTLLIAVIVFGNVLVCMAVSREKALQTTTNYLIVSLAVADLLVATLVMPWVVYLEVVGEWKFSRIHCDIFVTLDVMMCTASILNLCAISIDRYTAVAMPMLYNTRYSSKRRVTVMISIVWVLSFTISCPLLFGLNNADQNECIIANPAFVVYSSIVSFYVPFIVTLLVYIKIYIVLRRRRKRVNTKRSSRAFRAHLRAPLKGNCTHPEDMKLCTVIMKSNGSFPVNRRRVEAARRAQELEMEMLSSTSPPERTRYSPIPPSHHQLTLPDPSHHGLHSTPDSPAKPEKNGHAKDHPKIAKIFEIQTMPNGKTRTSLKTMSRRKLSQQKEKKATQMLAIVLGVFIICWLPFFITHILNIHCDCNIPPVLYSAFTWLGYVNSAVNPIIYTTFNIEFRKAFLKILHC
#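 In this primary screen, compounds producing a positive calcium signal within 180 s of addition to tetracycline-induced, force-coupled HEK293 Trex D2 cells are flagged; cells are dye-loaded with a no-wash calcium kit beforehand.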
# D2 antagonist = antagonists of human D2 dopamine receptor. P14416. HEK293 TREx D2 cells, calcium flux, dopamine EC80. inhibition, % at 10 µM. actives 2% (n = 340,000); in the data active = inhibition above about 30%; inactive = below that, where a call was filed; note: 0% is about no effect
#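 Inhibition of EC80 dopamine-driven calcium flux, recorded kinetically, defines activity here; cells are a tetracycline-induced HEK293 T-REx line expressing force-coupled D2.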
# B2AR arrestin = recruits beta-arrestin to the human beta2-adrenergic receptor. P07550. beta-arrestin recruitment to beta2AR, cell-based reporter. Potency, µM (top dose mostly 46.1 µM), without a hit: at the highest dose activation, actives largely listed as activators. actives 0.02% (n = 330,000). AID 492947; active = well fitted activation curve with a large enough effect;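 note: potency is the fitted concentration of half-maximal effect; 0% = DMSO controls and full agonism = EC100 isoproterenol or metaproterenol; nearly all actives have a fitted effect of over 65% in size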
# D2 PAM-1 = positive allosteric modulators of human D2 dopamine receptor. potentiation, % (concentration not given with the values). actives 0.23% (n = 360,000). AID 624464. DiscoveRx D2 beta-arrestin cells, luminescence, 90 min; 100% = 57 uM dopamine signal; in the data active = potentiation above about 50%
#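 D2 cells co-treated with compound plus 50 nM dopamine (EC20) for 90 min at 37 deg C to detect potentiation. Beta-arrestin recruitment was read as enzyme-fragment luminescence after 1 h at ambient temperature. Full response was set by 57 uM dopamine.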
# D2 PAM-2 = D2 dopamine receptor (human) potentiation; P14416; HEK293 T-REx D2, calcium flux, EC20 dopamine potentiation; potentiation, % at 10 µM; actives 0.34% (n = 340,000); AID 485347;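 active = potentiation over 3 SD above the plate norm, cut at about 30% in these data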; note: 0% is about no effect
#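 Using a no-wash calcium dye in inducible, force-coupled HEK293 Trex cells expressing D2, we tracked fluorescence each second for 180 s after compound, then for 180 s after EC20 dopamine to detect augmented signalling.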
# D2 ag-2 = activates the human D2 dopamine receptor. P14416. DiscoveRx PathHunter D2 beta-arrestin, luminescence, 90 min; 100% = 57 uM dopamine signal. actives 0.084% (n = 360,000). activation, % (test concentration not listed); in the data active = activation above about 40%
#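 DiscoveRx PathHunter D2 beta-arrestin cells (2,100/well) attached overnight, then compound-stimulated 90 min at 37 C in HBSS/10 mM HEPES/0.1% Tween-20 buffer; beta-galactosidase complementation read by luminescence after 1 h at ambient temperature. Dopamine 57 uM final (EC100) as control.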
# * hit, by the source's call; ? = inconclusive; . = no result given; ! = not active in a repeat.
SMILES,D2 ag-1,D2 antagonist,B2AR arrestin,D2 PAM-1,D2 PAM-2,D2 ag-2
c1cc(CN2CCN(C3CCCCCC3)CC2)ccn1,-5.1,8.5,0.0%,-16.9,-2.3,-6.5
O=C(/C=C/c1ccc(N2CCC(c3ccccc3)=N2)cc1)c1ccccc1,36.6*,32.7*,-0.7%,-14.4,-3.6,-5.3
Oc1ccc(-c2nc(-c3ccc(O)c(O)c3)cs2)cc1,3.2,-4.6,0.1%,50.3*,-5.3,13.9
CC1CCN(C2CCN(S(=O)(=O)c3ccc(F)cc3)CC2)CC1,0.8,9.0,-0.4%,-14.4,-8.0,-1.1
COc1ccccc1N1CCN(Cc2cc(=O)n3ccsc3n2)CC1,0.3,-3.2,0.5%,-48.6,40.9*,-0.9
Cc1ccc(-c2c(NC(=O)C(C)C)n(C)c3ccccc3c2=O)cc1,-0.4,-15.4,5.2%,-8.4,-1.3,-5.1
CN(C)c1nc(SCC#N)nc(N2CCOCC2)n1,-0.5,6.0,-0.1%,13.2,16.6,-2.5
O=[N+]([O-])c1nn(-c2ccc3c(c2)OCCO3)n(O)c1=NCCCO,-0.1,4.4,-0.4%,72.8*,0.1,?
Cc1cccc(NC(=O)c2oc3c(c2C)C(=O)CC(C)(C)C3)n1,0.8,-0.8,0.1%,14.7,27.4,-1.8
COc1ccc(Br)cc1/C=N/NC(=O)CNC(=O)/C=C/c1ccccc1,-0.4,76.3*,0.5%,-40.7,-26.1,-1.6
CCOC(=O)C(Cc1c[nH]c2ccc([N+](=O)[O-])cc12)(NC(C)=O)C(=O)OCC,.,.,.,-8.1,.,-1.2
CCOP(=O)(c1ccccc1)c1nc(-c2ccc(F)cc2)oc1N1CCCCC1 (centres undefined),-0.5,31.7*,-0.9%,-13.8,11.4,-3.7
CC/C(=N/Nc1ccc(Cl)cc1)c1cnnc(SC)n1,0.0,33.6*,-0.4%,-9.2,6.1,-2.0
COc1cccc(O)c1CN1CCCC(C(=O)c2cccc(C(F)(F)F)c2)C1 (centres undefined),0.8,48.6*,-0.2%,-13.9,-23.3,-1.2
CNC(=S)N/N=C1\C(=O)c2cccc3cccc1c23,0.1,-10.5,3.55µM*,-31.4,-9.5,-10.2
c1nc(N2CCCC2)c2[nH]cnc2n1,-0.6,-10.5,-1.1%,-6.8,-0.9,-3.4
Cc1ccc(C(=O)NCc2occc2C(=O)O)o1,0.5,-2.6,-0.1%,7.3,1.0,-1.5
CC(C)N(Cc1ccccc1)C(=O)C1CCCN(c2ncnc3c2nc2n3CCCCC2)C1 (centres undefined),-1.1,38.0*,0.1%,-8.8,-8.5,-0.1
CC1CCN(CC(O)CN2c3ccccc3Sc3ccccc32)CC1 (centres undefined),-1.9,70.9*,-0.4%,-56.1,-26.3,-6.0
NC(=O)c1ccc(C(F)(F)F)n(Cc2ccc(Cl)cc2)c1=O,5.2,2.7,0.3%,-0.1,-5.6,2.9
COc1ccc(OC(=O)c2nc(SCc3ccccc3F)ncc2Cl)cc1,-0.2,.,.,.,11.1,.
CCOc1cc2c(cc1/C=C/c1noc(C)c1[N+](=O)[O-])OC(C)C2 (centres undefined),64.4*,13.7,0.5%,-5.9,3.1,-5.8
CS(=O)(=O)N(CCc1ccccc1)CC(N)=O,0.1,31.3*,0.0%,3.0,-22.8,-5.5
CCN(CC)c1ccc2cc(-c3nc(-c4ccc(OC)cc4)cs3)c(=O)oc2c1,100.6*,71.0*,-0.3%,24.7,-19.0,?
O=C(O)COCC(=O)NC1CCN(Cc2ccccc2)CC1,-2.1,-0.3,0.3%,-3.4,2.3,4.1
SMILES,D2 ag-1,D2 antagonist,B2AR arrestin,D2 PAM-1,D2 PAM-2,D2 ag-2
Cc1ccccc1NC(=O)Cn1nnc(-c2ccc(CN3CCC(C)CC3)cc2)n1,1.6,33.3*,0.2%,-15.4,-8.2,0.4
COc1ccc(Br)cc1CN1CCCC(C(=O)N2CCCCCC2)C1 (centres undefined),0.7,32.4*,1.0%,-34.6,-5.8,-4.4
Cc1ccc(NC(=O)C2CCN(c3ncnc4c3nc3n4CCCCC3)CC2)cc1Cl,-0.3,-14.2,0.0%,-6.3,-6.4,0.4
CC(=O)N1CCN(S(=O)(=O)c2ccccc2)C1c1ccccc1 (centres undefined),0.6,2.5,0.3%,-6.4,-10.3,0.7
CCc1ccc(N(CC(=O)NC2CCCC2)C(=O)CCC(=O)Nc2cc(C)on2)cc1,1.5,-8.2,0.1%,1.0,-6.4,-4.5
COc1cc(F)ccc1CN1CCC(C(=O)Nc2ccc(Oc3ccccc3)nc2)CC1,1.2,39.6*,-0.9%,-17.0,-11.2,-8.1
CCOc1ccccc1NC(=O)Nc1ccc2c(c1)OCO2,0.1,-3.9,-0.3%,-26.2,-10.1,-5.0
CCCNC(=O)c1ccc(OC)cc1OC,0.3,4.6,-0.6%,-4.7,1.6,-5.4
CC(C)OC(=O)c1cc2c(ccn2C)n1CC(=O)N1CCC(Cc2ccccc2)CC1,0.8,-7.4,-0.3%,-8.5,105.3*,-4.7
O=C(O)c1ccnc(Cl)c1,-1.5,31.5*,-0.4%,-7.8,2.0,1.2
O=C(CC[C@H]1O[C@@H](n2ccc(=O)[nH]c2=O)[C@H](O)[C@@H]1O)NCc1ccco1,.,.,.,-2.0,.,-1.6
CC(C)CCOC(=O)C1C2C=CC3(CN(Cc4cccs4)C(=O)C13)O2 (centres undefined),-0.6,33.2*,-2.1%,-1.6,0.3,2.1
COc1ccc(C(CNC(=O)c2oc3cc(Br)ccc3c2C)N2CCCCC2)cc1 (centres undefined),-0.1,61.5*,0.0%,-16.7,-21.5,-1.0
CCN(CC)c1ccc2cc(S(=O)(=O)c3ccc(Cl)cc3)c(=O)oc2c1,68.0*,-75.8,-1.0%,-1.2,4.8,-3.0
CC(=O)c1cccc(NC(=O)C2=CC(c3ccc4c(c3)OCO4)=NS(=O)(=O)N2C)c1,0.0,48.4*,0.2%,-18.8,-22.0,-2.4
Cc1nc(Nc2ccc(Cl)cc2)c2nnn(Cc3ccccc3)c2n1,-0.8,1.7,0.2%,6.5,-8.1,-1.1
COC(=O)Cc1n[nH]c(=O)c2ccccc12,1.3,3.0,-0.4%,3.5,-8.8,-0.3
O=C(CCCN1C(=O)c2cccnc2C1=O)Nc1ccccc1F,3.1,-3.5,0.0%,1.1,9.7,1.8
COCCCn1c(N)c(-c2nc3ccccc3n2C)c2nc3ccccc3nc21,39.3*,13.7,-0.3%,-4.0,-10.2,0.2
Cc1nc(SCC(=O)Nc2c(C)n(C)n(-c3ccccc3)c2=O)c(C#N)c(C)c1C,0.3,21.6,0.0%,1.5,10.7,3.8

# Bioassay records (PubChem)
